# Compound activity from PubChem BioAssay.
# Rows were chosen to be rich in hits. Some 0.4% of all compounds tested hit in one or more screens of this group.
# Cdc42 wt GTP: human Cdc42 wildtype GTP binding change, either direction. GST-Cdc42 beads, Bodipy-GTP binding, flow cytometry; actives lie on both sides. 190,000 tested, 0.2% active. P60953. percent activity (GTP binding), % at 10 µM;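 active = percent activity GTP binding at least 20 points away from the 100% baseline, either down as inhibitor or up as activator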;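 also: median bead fluorescence of bound Bodipy-FL-GTP at 100 nM; 0% = excess unlabeled GTP control and 100% = no compound control; below 100% means less GTP binding so inhibitor and above means activator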
# Target sequence (P60953 whole entry, looked up): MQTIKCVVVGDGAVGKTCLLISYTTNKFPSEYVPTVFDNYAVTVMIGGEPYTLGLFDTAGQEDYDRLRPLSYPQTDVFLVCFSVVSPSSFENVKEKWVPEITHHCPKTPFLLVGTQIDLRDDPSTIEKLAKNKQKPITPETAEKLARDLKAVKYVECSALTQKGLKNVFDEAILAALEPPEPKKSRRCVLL
# Rac1 wt GTP bind: modulators of human Rac1 wildtype GTP binding | GST-Rac1 beads, fluorescent GTP binding, flow cytometry; actives lie on both sides; 0 = cold GTP competed, 100 = untreated | GTP binding activity (% of control), % at 10 µM | 190,000 tested, 0.27% active;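 active = GTP binding activity at least 20 points away from the 100% control level, either lower or higher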
# Rac1 mut GTP: human Rac1 activated mutant GTP binding change; 190,000 tested, 0.11% active; AID 764; GST-Rac1 activated beads, fluorescent GTP binding, flow cytometry; actives lie on both sides; 100% means binding = to untreated wells; P63000; percent activity (GTP binding), % at 10 µM;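 active = GTP binding at least 20 percentage points away from the 100% baseline, in either direction, so actives lie on both sides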
# Rab2 wt GTP: changes GTP binding to wildtype dog Rab2A, up or down; P61105; GST-Rab2 wt beads, Bodipy-GTP binding, flow cytometry; GTP binding activity, % at 10 µM; 190,000 tested, 0.19% active;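 active = GTP binding activity at least 20 points away from 100%, either lowered or raised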;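 also: 0% = beads with excess unlabeled GTP and 100% = no-compound control corrected for plate trend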
# HRas wt GTP: human HRas wildtype GTP binding, change in either direction. P01112. GST-Ras wt beads, Bodipy-FL-GTP binding, flow cytometry; actives lie on both sides. GTP binding activity, % at 10 µM. 190,000 tested, 0.14% active. AID 759;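 active = GTP binding activity at least 20% away from the 100% baseline, either lowered as inhibitor or raised as activator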;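 also: 0% = unlabeled GTP competition control and 100% = no-compound control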
# Target sequence (P01112 whole entry, looked up): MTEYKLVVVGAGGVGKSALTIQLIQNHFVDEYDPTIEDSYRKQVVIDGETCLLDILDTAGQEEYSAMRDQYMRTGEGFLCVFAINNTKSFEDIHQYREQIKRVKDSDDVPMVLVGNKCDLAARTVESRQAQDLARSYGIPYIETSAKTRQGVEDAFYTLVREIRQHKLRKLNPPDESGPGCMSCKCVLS
# Rab7 wt GTP bind: alters GTP binding to wildtype dog Rab7 | GST-Rab7 beads, fluorescent GTP binding, flow cytometry; actives lie on both sides; untreated = 100%, excess cold GTP = 0% | GTP binding activity (percent of control), % at 10 µM | 190,000 tested, 0.055% active | AID 758;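 active = fluorescent GTP binding to Rab7 beads changed by at least 20 points from the 100% baseline, either direction, mostly lower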;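 also: median green fluorescence of bound Bodipy-FL-GTP per Rab7 bead population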
# The depositor's hits bear a star; [ ] = another dose, or the depositor's remark.
SMILES,Cdc42 wt GTP,Rac1 wt GTP bind,Rac1 mut GTP,Rab2 wt GTP,HRas wt GTP,Rab7 wt GTP bind
CNC(=S)N=Nc1c(O)[nH]c2ccccc12,80,69*,84,72*,79*,85
CCCC(=O)Nc1nc(C)c(-c2csc(Nc3cc(OC)ccc3OC)n2)s1,100,101,98,99,99,97
Cc1ccc2nc3ccc(N4CCCC4)nn3c(=O)c2c1,107,106,100,106,104,103
COc1cccc(N2CCN(C(=O)CCCCCNc3nc(=S)[nH]c4ccccc34)CC2)c1,79*,74*,89,83,83,98
Cc1nc2nc(SCC(=O)O)nn2c(C)c1Cc1c(F)cccc1Cl,72*,78*,70*,73*,78*,87
O=C(c1cc2ccc([N+](=O)[O-])cc2oc1=O)N1CCOCC1,97,103,97,96,99,97
COc1ccc(CNC(=O)c2ccccc2C(=O)O)cc1,103,110,106,102,100,101
COc1ccccc1Oc1ccccc1C(=O)O,122*[activator],130*[activator],119,116,114,112
O=C(C1=C[C@H](C2CC2)C[C@H](OCc2ccc(CO)cc2)O1)N1CCOCC1,97,97,96,98,96,103
Cc1nc2c(c3c1[nH]c1ccccc13)C(O)CC(C)(C)C2 (stereo unspecified),99,101,100,100,98,102
CC1CN(C(=O)c2cccc(S(=O)(=O)Nc3cc(Cl)ccc3Cl)c2)CC(C)O1 (stereo unspecified),79*,72*,83,78*,81,96
CCOC(=O)c1c(NC(=O)c2cc(-c3ccc(O)cc3)on2)sc(C(C)=O)c1C,101,101,97,99,100,102
Cc1ccc(C2C(C=Nc3c(C)n(C)n(-c4ccccc4)c3=O)=C(c3ccccc3)Oc3ccccc32)cc1 (stereo unspecified),100,102,98,97,101,99
O=C(CSc1nccn1Cc1ccccc1)Nc1nccs1,103,105,99,103,103,102
CN1CCc2nc3ccc(Cl)cc3c(-c3ccccc3Cl)c2C1,79*,91,95,91,93,95
Cc1cccc(OCC(=O)N/N=C/c2ccc3c(c2)OCO3)c1,77*,82,78*,83,85,92
O=C(CCOc1ccccc1)Nc1nnc(-c2ccc3c(c2)OCCO3)o1,89,90,88,90,88,99
COc1cc(/C=C/C(=O)O)cc(S(=O)(=O)NC2CC2)c1OC,98,105,97,97,98,98
COc1cc(N=c2oc3c(C)ncc(CO)c3cc2C(N)=O)cc(OC)c1OC,68*,64*,83,67*,68*,91
CC1(C)CC2(CC(c3ccccc3F)c3ccc(O)c(O)c3O2)NC(=S)N1 (stereo unspecified),96,98,93,94,98,102
CCOC(=O)C1(CC2CC2)CCN(C(=O)c2cccnc2C)CC1,97,102,96,98,97,101
C=CCN1C(=O)/C(=C/C=C2/N(CC)c3ccc(S(=O)(=O)N(C)C)cc3N2CC)SC1=S,83,81,84,86,79*,96
Cc1ccc(CS(=O)(=O)c2ccccc2-c2nnc(-c3ccc(Cl)cc3)o2)cc1,93,93,90,86,80,77*
CC(SC(=S)N(C)Cc1cccs1)C(=O)O (stereo unspecified),168*[activator],196*[activator],144*[activator],140*[activator],140*[activator],136*[activator]
CCn1c(=N)c(S(=O)(=O)c2ccccc2)cc2c(=O)n3ccccc3nc21,88,87,94,89,91,95
SMILES,Cdc42 wt GTP,Rac1 wt GTP bind,Rac1 mut GTP,Rab2 wt GTP,HRas wt GTP,Rab7 wt GTP bind
Cc1ccccc1-n1c(SCc2c(C)noc2C)nnc1-c1cccnc1,118,132*[activator],110,115,110,111
COc1ccc(-c2c3c(nc4sc5c(=O)[nH]c(C)nc5c24)CCC3)cc1,81,76*,89,76*,81,87
Cn1nnc(NC(=S)NC(=O)c2ccc(-c3ccc(Br)cc3)o2)n1,81,76*,87,86,87,96
CC(C)n1c(O)c(N=Nc2ccc(Cl)nn2)c2ccccc21,116,114,117,129*[activator],121*[activator],117
O=C(COC(=O)c1ccc2c(c1[N+](=O)[O-])C(=O)c1ccccc1C2=O)NC1CC1,73*,70*,83,73*,76*,91
COc1ccc(C(=O)N=c2sc3c(C)ccc(OC)c3n2C)cc1,98,99,100,100,97,95
CC(NC(=O)OC(C)(C)C)C(=O)NC(CCC(=O)OCc1ccccc1)C(N)=O (stereo unspecified),101,102,96,99,99,97
Cc1c(NS(=O)(=O)c2ccc3c(c2)Cc2ccccc2-3)c(=O)n(-c2ccccc2)n1C,78*,80,76*,81,85,90
CCOc1ccc(NC(=S)N2CCN(C/C=C/c3ccccc3)CC2)cc1,94,99,96,95,95,95
Cc1cc2ncn(CCC(=O)NC3CCCC3)c2cc1C,99,96,94,99,100,106
OCCNc1ncnc2c1sc1nc(N3CCOCC3)c3c(c12)CCC3,91,94,94,86,91,91
O=C(ONC1=NCCCCC1)c1ccc([N+](=O)[O-])cc1,99,102,98,99,100,103
CCCCNC(=O)c1cc([N+](=O)[O-])[nH]n1,108,127*[activator],108,104,106,104
O=C(CN1C(=O)S/C(=C/c2ccncc2)C1=O)N1CCOCC1,99,103,100,95,97,98
CN1CCC(NC(=S)Nc2cccc([N+](=O)[O-])c2)CC1,101,107,100,98,100,97
Cc1ccc(NC(=O)C2=C(c3ccccc3)S(=O)(=O)CCS2(=O)=O)cc1,78*,83,82,84,86,94
COc1ccc(-n2c(NC(=O)c3ccc(Br)o3)c(C#N)c3nc4ccccc4nc32)cc1,77*,79*,79*,79*,81,85
Cc1ccc(Sc2c(C)nn(C(=O)C3CC3)c2C)cc1,82,78*,79*,81,84,90
COc1cc(CC(C#N)(CO)c2nc3ccccc3[nH]2)ccc1OC(F)F (stereo unspecified),100,103,99,98,99,98
